PubChem BioAssay (Tox21)
Inconclusive results are not listed. Active and inactive are the calls of the source. Unless noted, the call rests on the fitted dose curve; in most records, active means well fitted curve in the direction sought with a large enough effect in the repeat runs; inconclusive means weak or mixed curves; inactive means no such curve, though single readings can be large; an effect the other way counts as inactive or inconclusive.

Assays:
[1] = target: Estrogen receptor beta (Homo sapiens) (UniProt Q92731); assay: qHTS assay to identify small molecule agonists of the estrogen receptor beta (ER-beta) signaling pathway (AID 1259377; active means well fitted activation curve with a large enough effect in the signal ratio in the repeat runs, not every such curve was filed as active; the % refers to the signal ratio)
In short: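 Beta-lactamase reporter readout: fluorescence of LiveBLAzer B/G FRET substrate after 2 h at room temperature, following 16 h compound treatment of ER-beta-UAS-bla HEK293T cells at 37C in 2% charcoal-stripped FBS medium.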

[2] = target: Estrogen receptor beta (Homo sapiens) (UniProt Q92731); assay: qHTS assay to identify small molecule antagonists of the estrogen receptor beta (ER-beta) signaling pathway (AID 1259378; active means well fitted inhibition curve with a large enough effect in the signal ratio in the repeat runs, not every such curve was filed as active; the % refers to the signal ratio; further: potency means the concentration at half of the fitted maximal effect)
In short: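 Antagonist mode: compounds added to beta-lactamase reporter HEK293T ER-beta-UAS cells stimulated with E2 (1nM final), 16 hr at 37C. LiveBLAzer B/G FRET substrate, 2 hours room temperature, fluorescence read-out.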

[3] = qHTS assay to identify small molecule agonists of the androgen receptor (AR) signaling pathway in the presence of an antagonist - cell viability counter screen (AID 1259379); further: nearly all actives have a fitted effect of over 25% in size; further: potency means the concentration at half of the fitted maximal effect
In short: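 Each compound was tested at 15 concentrations on MDA-kb2 cells in the presence of 3.0uM nilutamide. Viability was measured by CellTiter-Fluor fluorescence after a 16 hr incubation at 37C in a CO2-free atmosphere.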

[4] = qHTS assay to identify small molecule antagonists of the estrogen receptor beta (ER-beta) signaling pathway - cell viability counter screen (AID 1259382);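 further: HEK293T cells carrying ER-beta-UAS-bla reporter stimulated with estradiol; series mostly up to about 92 µM; nearly all actives have a fitted effect of over 55% in size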
In short: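 CellTiter-Glo ATP luminescence measured after the LiveBLAzer read in the same wells; ER-beta-UAS-bla HEK293T cells, 16 hr compound treatment with 1nM 17-beta-estradiol agonist at 37C, 5% CO2.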

[5] = qHTS assay to identify small molecule agonists or antagonists of the thyroid stimulating hormone receptor (TSHR) signaling pathway - wild type cell line counter screen (AID 1259384; calls by dose curve)
In short: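 Counter screen in untransfected Hek293: compounds (15-point titration, triplicate) plus phosphodiesterase inhibitor Ro20-1724 added after 18 h plating; 30 min RT. Intracellular cAMP via competitive d2/cryptate immunoassay, 1 h incubation.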

[6] = target: Thyrotropin receptor (Homo sapiens) (UniProt P16473); assay: qHTS assay to identify small molecule antagonists of the thyroid stimulating hormone receptor (TSHR) signaling pathway (AID 1259385; calls by dose curve; further: nearly all actives have a fitted effect of over 20% in size)
In short: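 Antagonist mode: compound-treated TSHR-expressing HEK293 cells were stimulated with 1.5 ng/mL TSH (final) in presence of Ro20-1724 for 30 min at RT. HTRF cAMP detection after 1 h; each compound tested at 15 concentrations, triplicate.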

[7] = target: Estrogen receptor (Homo sapiens) (UniProt P03372); assay: qHTS assay to identify small molecule agonists of the estrogen receptor alpha (ER-alpha) signaling pathway in the presence of an antagonist (AID 1259383; calls by dose curve; further: nearly all actives have a fitted effect of over 15% in size; further: potency means the concentration at half of the fitted maximal effect; on activation: top concentration of the series differs between compounds)
In short: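 Luminescent ERE-luciferase reporter, VM7Luc4E2 cells (endogenous ER-alpha); 10.0nM ICI-182,780 final; 15-point compound titration; 22hr at 37C; ONE-Glo, 30min RT.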

[8] = qHTS assay to identify small molecule agonists of the estrogen receptor beta (ER-beta) signaling pathway - cell viability counter screen (AID 1259380); further: nearly all actives have a fitted effect of over 30% in size; further: potency means the concentration at half of the fitted maximal effect
In short: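 Compounds dissolved in DMSO were pin-transferred onto ER-beta-UAS-bla HEK293T cells that had settled 6 hr, and exposure ran 16 hr at 37C. Following the reporter read, CellTiter-Glo luminescence after 30 min at room temperature indicated cytotoxicity.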

[9] = target: Androgen receptor (Homo sapiens) (UniProt P10275); assay: qHTS assay to identify small molecule agonists of the androgen receptor (AR) signaling pathway in the presence of an antagonist (AID 1259381; calls by dose curve; further: nearly all actives have a fitted effect of over 15% in size; further: potency means the concentration at half of the fitted maximal effect)
In short: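 Plated MDA-kb2 cells (3,000/well) were pre-incubated 5hr, given nilutamide (3.0uM final) or buffer, then dosed with compounds in DMSO at 15 concentrations. Luciferase activity was quantified by luminescence after 16hr at 37C.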

Measured: Potency

Estrogen receptor beta (Homo sapiens), sequence (Q92731 whole entry, looked up): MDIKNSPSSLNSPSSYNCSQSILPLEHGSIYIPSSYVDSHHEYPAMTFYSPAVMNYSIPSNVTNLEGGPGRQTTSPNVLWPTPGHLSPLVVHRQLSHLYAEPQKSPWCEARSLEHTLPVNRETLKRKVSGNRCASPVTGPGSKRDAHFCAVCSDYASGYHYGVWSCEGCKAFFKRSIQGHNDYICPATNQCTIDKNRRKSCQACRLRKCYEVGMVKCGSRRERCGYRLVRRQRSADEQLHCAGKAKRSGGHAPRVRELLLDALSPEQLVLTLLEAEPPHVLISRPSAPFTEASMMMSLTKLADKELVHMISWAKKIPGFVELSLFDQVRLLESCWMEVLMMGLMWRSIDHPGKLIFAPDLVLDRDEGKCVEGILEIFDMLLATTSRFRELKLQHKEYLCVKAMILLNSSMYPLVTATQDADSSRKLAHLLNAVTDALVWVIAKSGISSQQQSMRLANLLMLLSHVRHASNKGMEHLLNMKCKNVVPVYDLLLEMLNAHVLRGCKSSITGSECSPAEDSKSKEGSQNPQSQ
Thyrotropin receptor (Homo sapiens), sequence (P16473 whole entry, looked up): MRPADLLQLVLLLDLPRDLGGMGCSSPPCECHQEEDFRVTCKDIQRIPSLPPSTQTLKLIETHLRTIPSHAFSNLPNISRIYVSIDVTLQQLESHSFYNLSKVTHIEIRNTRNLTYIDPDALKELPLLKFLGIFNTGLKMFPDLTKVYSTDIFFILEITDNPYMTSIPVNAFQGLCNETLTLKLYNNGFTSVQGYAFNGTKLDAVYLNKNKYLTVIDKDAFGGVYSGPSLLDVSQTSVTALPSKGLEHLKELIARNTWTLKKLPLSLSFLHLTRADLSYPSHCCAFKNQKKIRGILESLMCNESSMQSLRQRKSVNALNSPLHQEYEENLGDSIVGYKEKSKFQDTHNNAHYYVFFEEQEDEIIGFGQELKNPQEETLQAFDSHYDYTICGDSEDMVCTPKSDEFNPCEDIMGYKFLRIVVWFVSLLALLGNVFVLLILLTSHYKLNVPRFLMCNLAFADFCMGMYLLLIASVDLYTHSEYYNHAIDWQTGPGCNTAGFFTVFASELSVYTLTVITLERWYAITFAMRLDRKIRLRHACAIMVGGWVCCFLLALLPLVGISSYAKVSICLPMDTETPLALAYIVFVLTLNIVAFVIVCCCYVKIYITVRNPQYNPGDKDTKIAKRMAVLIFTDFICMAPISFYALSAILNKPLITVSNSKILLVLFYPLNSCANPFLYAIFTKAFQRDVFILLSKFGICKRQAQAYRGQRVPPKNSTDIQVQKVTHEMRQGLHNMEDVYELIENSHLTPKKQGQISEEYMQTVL
Estrogen receptor (Homo sapiens), sequence (P03372 whole entry, looked up): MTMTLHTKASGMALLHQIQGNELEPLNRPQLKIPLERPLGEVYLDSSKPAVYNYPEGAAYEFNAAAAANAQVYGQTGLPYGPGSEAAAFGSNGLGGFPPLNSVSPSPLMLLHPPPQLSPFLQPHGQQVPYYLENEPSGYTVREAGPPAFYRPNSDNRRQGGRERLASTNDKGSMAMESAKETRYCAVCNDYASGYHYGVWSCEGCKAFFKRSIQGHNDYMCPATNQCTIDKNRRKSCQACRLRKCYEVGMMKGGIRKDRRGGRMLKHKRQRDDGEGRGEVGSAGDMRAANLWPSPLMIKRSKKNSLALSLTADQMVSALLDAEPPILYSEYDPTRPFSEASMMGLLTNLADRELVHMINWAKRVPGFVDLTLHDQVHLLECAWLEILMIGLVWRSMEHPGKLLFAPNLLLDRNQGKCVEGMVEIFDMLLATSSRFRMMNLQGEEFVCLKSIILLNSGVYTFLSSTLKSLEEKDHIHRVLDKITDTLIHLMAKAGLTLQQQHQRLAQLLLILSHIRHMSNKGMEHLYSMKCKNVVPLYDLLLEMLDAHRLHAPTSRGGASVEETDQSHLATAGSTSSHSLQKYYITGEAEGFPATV
Androgen receptor (Homo sapiens), sequence (P10275 whole entry, looked up): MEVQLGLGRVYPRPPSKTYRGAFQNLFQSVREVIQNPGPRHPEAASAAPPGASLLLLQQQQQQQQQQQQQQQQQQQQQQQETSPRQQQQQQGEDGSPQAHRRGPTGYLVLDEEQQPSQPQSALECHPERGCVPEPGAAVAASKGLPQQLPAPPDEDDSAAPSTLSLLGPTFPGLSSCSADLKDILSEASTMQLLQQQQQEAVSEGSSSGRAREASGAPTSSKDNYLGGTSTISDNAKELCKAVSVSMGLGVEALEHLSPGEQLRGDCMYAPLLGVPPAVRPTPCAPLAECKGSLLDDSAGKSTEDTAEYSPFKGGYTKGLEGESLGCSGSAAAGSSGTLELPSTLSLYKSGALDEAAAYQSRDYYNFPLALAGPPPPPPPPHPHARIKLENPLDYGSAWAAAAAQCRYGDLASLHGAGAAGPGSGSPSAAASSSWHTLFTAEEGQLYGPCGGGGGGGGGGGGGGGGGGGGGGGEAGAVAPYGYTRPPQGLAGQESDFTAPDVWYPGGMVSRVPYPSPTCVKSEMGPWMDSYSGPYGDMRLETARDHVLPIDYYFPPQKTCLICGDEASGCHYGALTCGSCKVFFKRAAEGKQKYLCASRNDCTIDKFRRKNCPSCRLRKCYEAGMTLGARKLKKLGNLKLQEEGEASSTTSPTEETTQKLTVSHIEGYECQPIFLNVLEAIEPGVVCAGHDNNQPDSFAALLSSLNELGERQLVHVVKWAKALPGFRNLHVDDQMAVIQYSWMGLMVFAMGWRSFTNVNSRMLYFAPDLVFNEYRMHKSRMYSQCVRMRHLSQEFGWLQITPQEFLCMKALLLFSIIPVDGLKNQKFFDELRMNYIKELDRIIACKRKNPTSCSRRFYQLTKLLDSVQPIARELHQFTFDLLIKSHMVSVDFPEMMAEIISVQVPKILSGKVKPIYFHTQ

O=C(N[C@H]1N=C(c2ccccc2F)c2cccc3c2N(CC3)C1=O)c1cc2ccccc2[nH]1
not listed: [7] | [8] | [9]
inactive: all other assays above

Oc1ccc(Cl)c(Cl)c1
inactive: [3] | [7] | [5] | [6]

CC(C)(C)c1ccc(OP(=O)(Oc2ccccc2)Oc2ccccc2)cc1
inactive: [1] | [3] | [7]

COc1ccc2c3c1O[C@H]1[C@H](O)CC[C@H]4[C@@H](C2)N(C)CC[C@@]341
not listed: [4] | [7] | [9]
inactive: all other assays above

CO/N=C(/C1=NOCCO1)c1ccccc1Oc1ncnc(Oc2ccccc2Cl)c1F
inactive: [4] | [7]
active: [3] 15.3 µM | [8] 21.7 µM

O=[N+]([O-])c1cccc2cccc([N+](=O)[O-])c12
inactive: [1] | [3] | [8] | [4]

c1ccc(Nc2ccc(Nc3ccccc3)cc2)cc1
active: [2] 0.136 µM | [7] 54.3 µM
not listed: [8] | [9]
inactive: all other assays above

NC1CCC(CC2CCC(N)CC2)CC1 (stereo unspecified)
active: [3] 60.1 µM
inactive: [8] | [4] | [7]

C[C@H]1[C@H](c2ccc(Cl)cc2)SC(=O)N1C(=O)NC1CCCCC1
inactive: [2] | [9] | [7]

CC(C)NCC(O)c1ccccc1Cl (stereo unspecified)
inactive: [3] | [8] | [9] | [7]

O=C(Nc1ccc(F)cc1F)c1cccnc1Oc1cccc(C(F)(F)F)c1
not listed: [4] | [7] | [9]
inactive: all other assays above

COP(=S)(OC)Oc1ccc([N+](=O)[O-])c(C)c1
inactive: [1] | [3] | [4] | [7] | [6]

CCCCCON=O
not listed: [7] | [9]
inactive: all other assays above

Oc1ccc([C@H]2CNCc3c2ccc(O)c3O)cc1O
inactive: [1] | [8] | [4] | [7]

CCCC[N+]1(C)CCCC1 (tested in a mixture with another compound)
inactive: [3] | [8] | [4]

O=c1c2ccccc2c(=O)c2c1cc(Cl)c1[nH]c3c([nH]c12)c(Cl)cc1c(=O)c2ccccc2c(=O)c13
not listed: [1] | [2] | [9]
inactive: all other assays above

CCCCN(CCCC)C(=S)[S-].CCCCN(CCCC)C(=S)[S-].[Ni+2]
inactive: [3] | [8] | [4] | [7]

c1cc[n+]2c(c1)-c1cccc[n+]1CC2
not listed: [1] | [2] | [9]
inactive: all other assays above

O=[N+]([O-])[O-].[Tl+]
active: [8] 0.346 µM
inactive: [3] | [4] | [6]

c1ccc(N=NNc2ccccc2)cc1
inactive: [4] | [7] | [5] | [6]

Oc1cc(Cl)cc(Cl)c1
inactive: [3] | [8] | [4] | [7]

O=C1C[C@@H]2OCC=C3CN4CC[C@]56c7ccccc7N1[C@H]5[C@H]2[C@H]3C[C@H]46
inactive: [3] | [8] | [4] | [5] | [6]

Cc1ccccc1OP(=O)(Oc1ccccc1C)Oc1ccccc1C
inactive: [3] | [9] | [7] | [6]

O=c1[nH]c2cc(Cl)ccc2n1C1CCNCC1
not listed: [1] | [2] | [5]
inactive: all other assays above

N#CSCc1ccccc1
not listed: [1] | [5] | [9]
inactive: all other assays above

CCOP(=O)(OCC)Oc1nc(Cl)c(Cl)cc1Cl
active: [8] 8.58 µM
inactive: [3] | [9] | [7]

C[C@@H]1CC2=CC(=O)CC[C@@H]2[C@H]2CC[C@@]3(C)[C@@H](CC[C@]3(C)O)[C@@H]21
inactive: [3] | [8] | [4]

CCc1cccc(C)c1N(C(=O)CCl)[C@@H](C)COC
not listed: [2] | [7] | [9]
inactive: all other assays above

CN1CCc2cc3c(cc2C1O)OCO3 (stereo unspecified)
inactive: [8] | [4]

O=S1OCC2C(CO1)C1(Cl)C(Cl)=C(Cl)C2(Cl)C1(Cl)Cl (stereo unspecified)
inactive: [3] | [9] | [7] | [6]
active: [8] 48.5 µM

O.O.O.O=C([O-])[C@H]([O-])[C@@H]([O-])C(=O)[O-].O=C([O-])[C@H]([O-])[C@@H]([O-])C(=O)[O-].[K+].[K+].[Sb+3].[Sb+3]
inactive: [8] | [4] | [7]
active: [3] 17.3 µM

C[N+]1(C)[C@@H]2CC[C@H]1CC(OC(=O)C(CO)c1ccccc1)C2 (stereo partly specified)
inactive: [1] | [2] | [3] | [8] | [6]

CC#C[C@]1(O)CC[C@H]2[C@@H]3C[C@H](C)C4=CC(=O)CC[C@]4(C)[C@H]3CC[C@@]21C
inactive: [3] | [4] | [7] | [5] | [6]
active: [9] 0.237 µM

CN1C2CCC(C)(C)C1CC(OC(=O)C(O)(c1cccs1)c1cccs1)C2 (stereo unspecified)
inactive: [3] | [8] | [7] | [5] | [6]

CO/N=C(\C(=O)OC)c1ccccc1CO/N=C(\C)c1cccc(C(F)(F)F)c1
active: [3] 12.2 µM
inactive: [5]

FC(F)C(F)(F)OCC(Cn1cncn1)c1ccc(Cl)cc1Cl (stereo unspecified)
inactive: [1] | [5]
active: [8] 60.8 µM

CC(=O)[O-].CC(=O)[O-].CC(=O)[O-].[Cr+3]
inactive: [3] | [8]
